Measured values taken from PubChem BioAssay (NCATS).
Records with an inconclusive call do not appear. Where a call stands in place of a potency, no number is given. Active and inactive are the calls of the source. The call rests on the fitted dose curve; in most records, active means well fitted curve in the direction sought with a large enough effect; inconclusive means small, poorly fitted or top-dose-only effect, or another doubt; inactive means no such curve, though single readings can be large; an effect the other way counts as inactive or inconclusive.

Columns and labels:
[1] = High Content Imaging Cell-Based qHTS for Inhibitors of the mTORC1 Signaling Pathway in MEF (Tsc2-/-, p53-/-) Cells (AID 2666); settings: series mostly up to 38.3 µM;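 further: percent of cells scored positive for phospho-rpS6 Ser235/236 immunostaining by imaging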; further: potency means the concentration at half of the fitted maximal effect
How it was run: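 Read-out: % positive cells per well, with thresholds from highest- and lowest-signal wells, based on phospho-rpS6 (Ser235/236) intensity normalized to Hoechst nuclear stain. Cells: Tsc2-/-, p53-/- MEFs carrying empty vector; compound 24 hrs, 37 degree Celsius.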

[2] = High Content Imaging Cell-Based qHTS for Inhibitors of the mTORC1 Signaling Pathway in MEF Cells (AID 2667); settings: series mostly up to 38.3 µM; further: potency means the concentration at half of the fitted maximal effect
How it was run: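 MEF (Tsc2-/-, p53-/-, WT Tsc2 re-expressed); cpd 24 h, 37 °C; PFA fix; Alexa-488 anti-p-rpS6 Ser235/236, PI, Hoechst; IN Cell imaging; Hoechst/Alexa-488 intensity ratio; % active cells, thresholds set from rapamycin and DMSO wells.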

[3] = Cytometric Cell-Based qHTS for Inhibitors of the mTORC1 Signaling Pathway in MEF (Tsc2-/-, p53-/-) Cells (AID 2660); settings: mTORC1 pathway cytometry; series mostly up to 38.3 µM;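 further: percent of cells above a phospho-rpS6 to PI ratio cutoff in each well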
How it was run: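 Percent of cells positive for normalized phospho-S6 staining is reported, with the cutoff set from rapamycin (7.5 nM) versus DMSO wells. Tsc2-/-, p53-/- MEFs received compound for 24 hrs.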

[4] = Cytometry Cell-Based qHTS for Inhibitors of the mTORC1 Signaling Pathway in MEF cells (AID 2668); settings: mTORC1 pathway readout; series mostly up to 38.3 µM; further: potency means the concentration at half of the fitted maximal effect
How it was run: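 Read-out: phospho-rpS6 Ser235/236 immunofluorescence normalized to propidium iodide intensity, scored as % active cells against a rapamycin (7.5 nM) threshold. Cells: Tsc2-/-, p53-/- MEFs stably expressing WT Tsc2, compound-treated 24 hrs at 37 degree Celsius.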

| SMILES | Potency [1] | Potency [2] | outcome [3] | Potency [4] |
| --- | --- | --- | --- | --- |
| NS(=O)(=O)C#Cc1ccccc1 | inactive | inactive |  |  |
| CC(C)CC(NP(=O)(O)O[C@@H]1O[C@@H](C)[C@H](O)[C@@H](O)[C@H]1O)C(=O)NC(Cc1c[nH]c2ccccc12)C(=O)O (some centres not stated) | inactive | inactive | inactive | inactive |
| CCCCC#Cc1nc(NC)c2ncn([C@@H]3O[C@H](CO)[C@@H](O)[C@H]3O)c2n1 | inactive | inactive | inactive | inactive |
| CNc1ncnc2c1ncn2[C@@H]1O[C@H](CO)[C@@H](O)[C@H]1O | inactive | inactive | inactive | inactive |
| CN1CC(=O)N/C1=N/C(=O)Nc1cccc(Cl)c1 | inactive | inactive | inactive | inactive |
| O=C1NC(=O)/C(=C/c2ccc3nccnc3c2)S1 | inactive |  |  | 16.5 µM (active) |
| Nc1nc(Cl)nc2c1ncn2[C@@H]1O[C@H](CO)[C@@H](O)[C@H]1O | inactive | inactive | inactive | inactive |
| CO/N=C(\C(=O)N[C@@H]1C(=O)N2C(C(=O)O)=C(COC(C)=O)CS[C@H]12)c1csc(N)n1 | inactive | inactive | inactive | inactive |
| O=C1/C(=C/c2ccsc2)CC/C1=C\c1cccs1 | inactive | inactive | inactive | inactive |
| CN(C)CCCO[C@@H]1[C@H]2OC(C)(C)O[C@H]2O[C@@H]1[C@H](O)CO | inactive | inactive | inactive | inactive |
| NC(=O)C1=CN(C2OC(COP(=O)(O)OP(=O)(O)OC[C@H]3O[C@@H](n4cnc5c(N)ncnc54)[C@H](OP(=O)(O)O)[C@@H]3O)C(O)C2O)C=CC1 (some centres not stated) | inactive | inactive | inactive | inactive |
| CCCC1(C)C(C#N)(C#N)C1(C#N)C#N | inactive | 2.33 µM (active) |  |  |
| NCC1OC(O[C@H]2[C@H](O)[C@@H](OC3C(O)C(N)CC(N)C3OC3OC(CO)C(O)C(O)C3N)O[C@@H]2CO)C(N)C(O)C1O (some centres not stated) | inactive | inactive | inactive | inactive |
| CCOC(=O)N1CCN(/[N+]([O-])=N/Oc2ccc([N+](=O)[O-])cc2[N+](=O)[O-])CC1 | 13.1 µM (active) | inactive |  |  |
| Nc1nc(SCc2ccc([N+](=O)[O-])cc2)c2ncn([C@@H]3O[C@H](CO)[C@@H](O)[C@H]3O)c2n1 | inactive | inactive | inactive | inactive |
| CCC1C(=O)OCC1Cc1cncn1C (configuration not stated) | inactive | inactive | inactive | inactive |
| COc1ccc2c(c1)CCC1C2CC[C@@]2(C)C1CC[C@@H]2NCCCCCCN1C(=O)CCC1=O (some centres not stated) | inactive | 3.69 µM (active) | inactive | 4.65 µM (active) |
| OC[C@H]1O[C@@H](n2cnc3c(Nc4ccccc4)ncnc32)[C@H](O)[C@@H]1O | inactive | inactive | inactive | inactive |
| O=[N+]([O-])c1ccc2c(c1)S(=O)(=O)C=C2 | inactive | 1.85 µM (active) |  |  |
| CC(C)NC[C@@H](O)c1ccc(O)c(O)c1 | inactive | inactive |  | inactive |
| COc1cc(SC)ccc1C(=O)N1CCC(Cc2ccccc2)CC1 | inactive | inactive | inactive | inactive |
| CC(N)C(=O)OC(C)(C)Cc1ccc(Cl)cc1 (configuration not stated) | inactive | inactive | inactive | inactive |
